SMILES strings stand for the structures.

We go through 13 molecules from ChEMBL document CHEMBL1157539, “Thousands of chemical starting points for antimalarial lead identification” (Nature, 2010).

In the assay the test system is Plasmodium falciparum. Kind of assay: GSK_TCMDC: Inhibition of Plasmodium falciparum 3D7 in whole red blood cells, using parasite LDH activity as an index of growth. Test compounds present at 2uM. Format: functional.
As a reminder, the Inhibition is the share of the control response that was lost under treatment. As to `O=C(O)C(F)(F)F.O=[N+]([O-])c1cccc(CNCC2CCC(CNCc3cccc([N+](=O)[O-])c3)CC2)c1` (stereo not drawn), the Inhibition amounted to 100%.

`COc1cc2ncnc(Nc3ccc(OCc4ccccc4Br)c(OC)c3)c2cc1OC.Cl` registered an Inhibition of 100%.

For `Fc1ccc2[nH]c(-c3ccc(-c4ccc(CNCC5CCCO5)cc4)s3)nc2c1.O=C(O)C(F)(F)F` (stereo not drawn), the Inhibition came out at 100%.

For `Cc1ccc(Nc2ccnc3cc(-c4nccs4)ccc23)cc1C(O)c1ccccc1.Cl` (stereo not drawn), the Inhibition is recorded as 85%.

The molecule `Cc1ccc(Nc2nc(C)cc(NC3CCCC3)n2)cc1` gave an Inhibition of 100%.

Regarding `O=c1cc(NCCCNC2CCCc3c2cc(Cl)c(Cl)c3Cl)[nH]c2ccccc12` (stereo not drawn), the Inhibition was 100%.

Turning to `CCc1ccc(CN2CCC(NC(=O)c3ccc(-c4ccccc4F)s3)CC2)cc1.O=C(O)C(F)(F)F`, the Inhibition turned out to be 80%.

On to `COc1ccc2ncc(F)c(CCN3CC[C@H](NC(=O)c4ccc5c(n4)NC(=O)CS5)[C@H](O)C3)c2n1.Cl`, for which the Inhibition was determined as 88%.

In turn, `COc1ccc(OC(C)CNC(=O)c2cc([N+](=O)[O-])ccc2-c2ccc(OC)cc2)cc1` (stereo not drawn) came in with an Inhibition of 92%.

In the case of `CN1CCC(N(Cc2ccc(-c3ccc(C(F)(F)F)cc3)nc2)C(=O)Cn2c(CCc3cccc(F)c3F)cc(=O)c3ccccc32)CC1.O=C(O)C(O)C(O)C(=O)O`, the Inhibition is recorded as 91%.

As for `CCOc1ccc(-c2nonc2NC(=O)c2ccco2)cc1OCC`, the Inhibition is on record as 97%.

`CC(C)c1ccc(-c2noc(SCC(=O)N(C)c3ccc(F)cc3)n2)cc1`: the Inhibition is given as 84%.

The molecule `CCNc1cc(C(=O)N[C@@H](Cc2ccccc2)[C@H](O)CNCc2cccc(-n3ccnc3)c2)cc(N2CCCC2=O)c1.O=C(O)C(F)(F)F` had an Inhibition of 99%.
